Compound activity as filed in PubChem.
KKLEB cytotox: CF airway cell cytotoxicity counter-screen. KKLEB CF airway cells viability, ATPlite luminescence, overnight; hits give low values; cells stimulated with P. aeruginosa culture filtrate. activity change (cytotoxicity), % at 5 µM. 360,000 tested, 0.36% active. AID 602141;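 active = corrected activity change at or below -50% at 5 µM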
CF NFkB block: inhibitors of cystic fibrosis induced NF-kB. KKLEB NF-kB-GFP reporter, PAF-induced, GFP fluorescence overnight. inhibition, % at 5 µM. 360,000 tested, 0.86% active;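 active = at least 50% inhibition at 5 µM, scaled per plate between neutral and stimulator controls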;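 note: PAF is a Pseudomonas aeruginosa culture filtrate used as stimulus; plate controls were PAF-stimulated DMSO wells for no effect and unstimulated DMSO wells for full effect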
Peg3 prom inh: inhibitors of Peg3 promoter; HeLa PEG-Prom luciferase reporter, luminescence, overnight; inhibition, % at 20 µM; 360,000 tested, 1.7% active; AID 588405;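 active = inhibition of at least 50% at 20 µM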
HIF-2a inh: blocks HIF-2a reporter activity; 786-0 RCC cells HIF-2a reporter, luciferase luminescence, overnight; inhibition, % at 18.8 µM; 360,000 tested, 0.72% active; AID 624352;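 active = inhibition of the luminescence signal of 40% or more relative to plate controls, in a single-dose primary screen at 18.75 µM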
MITF TRPM1 inh: inhibitors of MITF-driven TRPM1 promoter in melanoma cells. SK-MEL-5 TRPM1 promoter luciferase, 24 h. inhibition, % at 12.5 µM. 330,000 tested, 0.83% active. AID 488899;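 active = mean inhibition across replicates of 60% or more, whatever share of single replicates reaches that level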
Shn3 3UTR inh: Schnurri-3 reporter inhibition in Clone20 osteoblasts; Clone20 osteoblast Shn3 3'UTR firefly luciferase, 24 h; inhibition, % at 12.5 µM; 360,000 tested, 0.52% active;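 active = mean inhibition of at least 75% with every replicate also reaching 75%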;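 note: 0% = median of neutral control wells and 100% = pilot-screen positive control compound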
CF NFkB inh conf: CF NF-kB inhibition confirmation, single concentration | KKLEB CF airway cells, PAF-induced NF-kB-GFP fluorescence, overnight | inhibition, % at 5 µM | 1,300 tested, 64% active | AID 602472 | shares compounds with CF NFkB block; in the data active = inhibition above about 40%;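 note: stimulus PAF is a Pseudomonas aeruginosa filtrate and not platelet activating factor; plate controls were DMSO wells with stimulus for no effect and unstimulated DMSO wells for full effect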
* hit, by the source's call; · = no result given. Only some compounds are listed: those with a hit (about 2.7% of all), similar ones and a draw of the others.

SMILES	KKLEB cytotox	CF NFkB block	Peg3 prom inh	HIF-2a inh	MITF TRPM1 inh	Shn3 3UTR inh	CF NFkB inh conf
Cc1ccc(-c2nn(-c3ccccc3)cc2CO)cc1	5	-2	-263	-217	-63	-53	·
Cc1ccsc1CN(C)CC(=O)NCC(=O)Nc1ccc(F)cc1	-14	-4	13	4	-4	1	·
Cc1c(Cl)cccc1NC(=O)CSc1nc2ncc(Cl)cc2[nH]1	-7	62*	4	-12	-1	8	51*
CC(=O)N(CC(C)C(=O)O)c1c(I)cc(I)c(N)c1I (centres undefined)	33	64*	4	33	-2	2	21
CC(=O)c1ccccc1NC(=O)COC(=O)CSCC(=O)Nc1cc(C)on1	15	-25	6	26	3	-5	·
CS(=O)(=O)c1ccc(C(=O)OCc2nnc(-c3ccccc3)o2)cc1[N+](=O)[O-]	-28	76*	109*	21	48	7	36
COc1ccc2c(c1OC)C(=O)N1c3ccccc3C(=O)N(c3ccccc3)C21 (centres undefined)	-4	68*	44	-10	-6	21	97*
CC(C)CC(=O)NC(Nc1ccc([N+](=O)[O-])cc1)C(Cl)(Cl)Cl (centres undefined)	-10	-28	21	18	1	27	·
O=C(COC(=O)c1cc([N+](=O)[O-])ccc1N1CCOCC1)Nc1ccc(Cl)cc1	-14	11	31	16	2	16	·
COc1ccc(NC(=O)CNC(=O)Cc2cccc3ccccc23)cc1	-5	21	-5	5	-11	-12	·
CCCSc1nnc(Sc2nnnn2-c2ccccc2)s1	-35	56*	68*	37	52	50	18
CN(C)CCCN(Cc1ccccc1)C(=S)Nc1cccc(C(F)(F)F)c1	-1	10	13	10	2	8	·
CCC(=O)Nc1nc(C)c(-c2csc(Nc3cccc(O)c3)n2)s1	-4	62*	-59	-50	11	38	87*
O=C(NCCc1ccc(F)cc1)c1coc(=O)c(Br)c1	18	81*	48	13	16	-11	83*
COc1cc2c(cc1NC(=O)CN1CCN(S(=O)(=O)c3ccccc3F)CC1)oc1ccccc12	-40	55*	30	10	0	5	41*
N#CCC(=O)Nc1ccc(C(=O)OCC(=O)Nc2ccc3ccccc3c2)cc1	-1	16	-32	-31	-7	-14	·
O=C(Nc1ccc(Cl)c(Cl)c1)Nc1ccon1	-12	54*	-42	-51	1	-7	40*
Cc1nn(-c2nccs2)c2c1C(=O)CC(C)(C)C2Br (centres undefined)	2	51*	50	9	16	-19	61*
Oc1ccc(C[C@H]2CN([C@@H](Cc3ccc(O)cc3)CN3CCC[C@@H]3CN3C(=S)NC[C@@H]3Cc3ccccc3)C(=S)N2CC2CCCCCC2)cc1	-36	58*	101*	-29	·	-21	20
O=c1cc(-c2ccccc2Cl)oc2c([N+](=O)[O-])c(O)cc(O)c12	14	94*	98*	-11	10	-3	110*
Cc1cc(NC(=O)c2ccc(F)cc2)n(C)n1	5	-26	-18	-28	7	-8	·
COc1ccc2c(C)nc(Nc3nc(-c4ccccc4)cc(=O)[nH]3)nc2c1	3	64*	108*	-52	70*	-97	-59
O=[N+]([O-])c1ccc(Oc2ccc(F)cc2)c2ccncc12	-24	59*	21	39	3	12	63*
COc1ccc(-c2cc(=O)oc3c(C)c(OC(=O)c4cccs4)ccc23)cc1	12	72*	31	7	-11	8	96*
CCOc1ccc(C(=O)Nc2cc(NC(=O)c3ccc(OCC)c(Cl)c3)cc(C(=O)O)c2)cc1Cl	4	-2	4	3	-14	-11	·
N#C/C(=C/c1ccc(CNC(=O)C(=O)Nc2cc(Cl)cc(Cl)c2)o1)C(=O)NCc1cccnc1	-46	54*	92*	13	40	30	45*
c1ccc(N2CCN(c3ncnc4sc5c(c34)CCC5)CC2)cc1	5	59*	5	-2	-11	28	42*
Oc1ccc(C[C@H]2CNC(=S)N2CC2CCCN2C[C@H](Cc2ccccc2)N2C[C@H](Cc3ccc(O)cc3)N(CC3CCCCCC3)C2=S)cc1 (some centres undefined)	-24	58*	45	-37	9	29	42*
